# Reference: PubChem BioAssay AID1159580 (chemical genetic matrix, 2015)
# In all, about 5,500 compounds went through this assay and about 2,000 (36%) were called active. Inconclusive results (about 18%) are left out. The list shows a part of the results. Values without a mark were called inactive. No stated cut-off is given here; in the data, active means normalized growth mostly below about 0.91 (no sharp cut-off); inconclusive means no clear call, values can overlap the other calls; inactive means mostly above about 0.92.
# Assay: chemical genetic growth profiling, strain panel (AID 1159580);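 further: tested at 20 µM; growth read once vehicle control cultures reached saturation at 30 °C; 1 = growth at the plate median or of vehicle wells; lower values mean less growth of the strain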
# Conditions: growth OD
smiles,measurement,setting,value
CN[C@@H]1C(O)[C@@H](O[C@@H]2[C@@H](O)[C@H](O[C@H]3OC(CN)=CC[C@H]3N)[C@@H](N)C[C@H]2N)OC[C@]1(C)O (some centres undefined),normalized growth,"S. cerevisiae deletion strains, locus YJR075W, strain HOC1, active compounds read low",1.02
same,normalized growth,"S. cerevisiae deletion strains, locus YKL009W, strain mrt4, active compounds read low",1.01
same,normalized growth,"S. cerevisiae deletion strains, locus YKL068W, active compounds read low",0.996
same,normalized growth,"S. cerevisiae deletion strains, locus YKL085W, strain MDH1 (second series), active compounds read low",1
same,normalized growth,"S. cerevisiae deletion strains, locus YKL085W, strain MDH1, active compounds read low",1
same,normalized growth,"S. cerevisiae deletion strains, locus YKL160W, strain elf1, active compounds read low",1.02
same,normalized growth,"S. cerevisiae deletion strains, locus YKL190W, strain CNB1, active compounds read low",1.02
same,normalized growth,"S. cerevisiae deletion strains, locus YKR001C, strain vps1, active compounds read low",0.993
same,normalized growth,"S. cerevisiae deletion strains, locus YKR026C, strain gcn3, active compounds read low",1
same,normalized growth,"S. cerevisiae deletion strains, locus YKR091W, strain srl3, active compounds read low",1.01
same,normalized growth,"S. cerevisiae deletion strains, locus YLL001W, strain dnm1, active compounds read low",1.03
same,normalized growth,"S. cerevisiae deletion strains, locus YLL026W, active compounds read low",1.02
same,normalized growth,"S. cerevisiae deletion strains, locus YLL041C, strain sdh2, active compounds read low",1.02
same,normalized growth,"S. cerevisiae deletion strains, locus YLR027C, strain aat2, active compounds read low",1.02
same,normalized growth,"S. cerevisiae deletion strains, locus YLR039C, strain RIC1, active compounds read low",1.13
same,normalized growth,"S. cerevisiae deletion strains, locus YLR058C, strain SHM2, active compounds read low",1.02
same,normalized growth,"S. cerevisiae deletion strains, locus YLR102C, strain apc9, active compounds read low",0.993
same,normalized growth,"S. cerevisiae deletion strains, locus YLR113W, strain HOG1, active compounds read low",0.949
same,normalized growth,"S. cerevisiae deletion strains, locus YLR221C, strain rsa3, active compounds read low",0.984
same,normalized growth,"S. cerevisiae deletion strains, locus YLR258W, strain gsy2, active compounds read low",1.01
same,normalized growth,"S. cerevisiae deletion strains, locus YLR262C, strain YPT6 (second series), active compounds read low",1.03
same,normalized growth,"S. cerevisiae deletion strains, locus YLR262C, strain YPT6, active compounds read low",1.09
same,normalized growth,"S. cerevisiae deletion strains, locus YLR268W, strain sec22, active compounds read low",1.01
same,normalized growth,"S. cerevisiae deletion strains, locus YLR320W, strain mms22, active compounds read low",0.988
same,normalized growth,"S. cerevisiae deletion strains, locus YLR330W, strain CHS5, active compounds read low",1.01
same,normalized growth,"S. cerevisiae deletion strains, locus YLR342W, strain FKS1 (second series), active compounds read low",1.05
same,normalized growth,"S. cerevisiae deletion strains, locus YLR342W, strain FKS1, active compounds read low",1.02
same,normalized growth,"S. cerevisiae deletion strains, locus YLR357W, strain rsc2, active compounds read low",1.03
same,normalized growth,"S. cerevisiae deletion strains, locus YLR370C, strain arc18, active compounds read low",1.02
same,normalized growth,"S. cerevisiae deletion strains, locus YLR371W, strain rom2, active compounds read low",0.995
same,normalized growth,"S. cerevisiae deletion strains, locus YLR384C, strain iki3, active compounds read low",1.01
same,normalized growth,"S. cerevisiae deletion strains, locus YLR418C, strain cdc73, active compounds read low",1.02
same,normalized growth,"S. cerevisiae deletion strains, locus YML016C, strain PPZ1, active compounds read low",1.02
same,normalized growth,"S. cerevisiae deletion strains, locus YML120C, strain ndi1, active compounds read low",1.02
same,normalized growth,"S. cerevisiae deletion strains, locus YML124C, strain tub3, active compounds read low",0.991
same,normalized growth,"S. cerevisiae deletion strains, locus YMR058W, strain fet3, active compounds read low",1.03
same,normalized growth,"S. cerevisiae deletion strains, locus YMR078C, strain ctf18, active compounds read low",0.996
same,normalized growth,"S. cerevisiae deletion strains, locus YMR125W, strain sto1, active compounds read low",1
same,normalized growth,"S. cerevisiae deletion strains, locus YMR129W, active compounds read low",1.01
same,normalized growth,"S. cerevisiae deletion strains, locus YMR205C, strain PFK2, active compounds read low",1.02
same,normalized growth,"S. cerevisiae deletion strains, locus YMR223W, strain ubp8, active compounds read low",1
same,normalized growth,"S. cerevisiae deletion strains, locus YMR231W, strain pep5, active compounds read low",1
same,normalized growth,"S. cerevisiae deletion strains, locus YMR263W, strain SAP30, active compounds read low",1.05
same,normalized growth,"S. cerevisiae deletion strains, locus YMR307W, strain GAS1, active compounds read low",1.01
same,normalized growth,"S. cerevisiae deletion strains, locus YNL067W, strain RPL9B, active compounds read low",1.04
same,normalized growth,"S. cerevisiae deletion strains, locus YNL071W, strain lat1, active compounds read low",1.02
same,normalized growth,"S. cerevisiae deletion strains, locus YNL128W, strain TEP1, active compounds read low",1.04
same,normalized growth,"S. cerevisiae deletion strains, locus YNL153C, strain GIM3, active compounds read low",1.03
same,normalized growth,"S. cerevisiae deletion strains, locus YNL183C, strain NPR1, active compounds read low",0.93
same,normalized growth,"S. cerevisiae deletion strains, locus YNL209W, strain ssb2, active compounds read low",1.01
same,normalized growth,"S. cerevisiae deletion strains, locus YNL233W, strain BNI4, active compounds read low",1.02
same,normalized growth,"S. cerevisiae deletion strains, locus YNL248C, strain rpa49, active compounds read low",0.992
same,normalized growth,"S. cerevisiae deletion strains, locus YNL250W, strain rad50, active compounds read low",1
same,normalized growth,"S. cerevisiae deletion strains, locus YNL271C, strain bni1, active compounds read low",1
same,normalized growth,"S. cerevisiae deletion strains, locus YNL298W, strain CLA4, active compounds read low",1
same,normalized growth,"S. cerevisiae deletion strains, locus YNL307C, strain MCK1, active compounds read low",0.999
same,normalized growth,"S. cerevisiae deletion strains, locus YNL322C, strain KRE1 (second series), active compounds read low",0.996
same,normalized growth,"S. cerevisiae deletion strains, locus YNL322C, strain KRE1, active compounds read low",1.02
same,normalized growth,"S. cerevisiae deletion strains, locus YNR049C, strain mso1, active compounds read low",1.04
same,normalized growth,"S. cerevisiae deletion strains, locus YNR052C, strain pop2, active compounds read low",0.987
same,normalized growth,"S. cerevisiae deletion strains, locus YOL006C, strain TOP1, active compounds read low",1.19
same,normalized growth,"S. cerevisiae deletion strains, locus YOL012C, strain htz1",2.02
same,normalized growth,"S. cerevisiae deletion strains, locus YOL147C, strain pex11, active compounds read low",0.986
same,normalized growth,"S. cerevisiae deletion strains, locus YOR001W, strain rrp6, active compounds read low",1.03
same,normalized growth,"S. cerevisiae deletion strains, locus YOR061W, strain CKA2, active compounds read low",1.02
same,normalized growth,"S. cerevisiae deletion strains, locus YOR069W, strain VPS5, active compounds read low",1.11 [resistant] (active)
same,normalized growth,"S. cerevisiae deletion strains, locus YOR070C, strain gyp1, active compounds read low",1
same,normalized growth,"S. cerevisiae deletion strains, locus YOR080W, strain dia2, active compounds read low",1
same,normalized growth,"S. cerevisiae deletion strains, locus YOR083W, strain WHI5, active compounds read low",0.992
same,normalized growth,"S. cerevisiae deletion strains, locus YOR106W, strain vam3, active compounds read low",1.03
same,normalized growth,"S. cerevisiae deletion strains, locus YOR136W, strain idh2, active compounds read low",0.991
same,normalized growth,"S. cerevisiae deletion strains, locus YOR144C, strain elg1, active compounds read low",0.991
same,normalized growth,"S. cerevisiae deletion strains, locus YOR184W, strain ser1, active compounds read low",1.01
same,normalized growth,"S. cerevisiae deletion strains, locus YOR231W, strain MKK1, active compounds read low",0.952
same,normalized growth,"S. cerevisiae deletion strains, locus YOR265W, strain rbl2, active compounds read low",1
same,normalized growth,"S. cerevisiae deletion strains, locus YOR270C, strain vph1, active compounds read low",1.05
same,normalized growth,"S. cerevisiae deletion strains, locus YOR290C, strain snf2, active compounds read low",0.979
same,normalized growth,"S. cerevisiae deletion strains, locus YPL051W, strain arl3, active compounds read low",1.01
same,normalized growth,"S. cerevisiae deletion strains, locus YPL055C, strain LGE1, active compounds read low",1.09
same,normalized growth,"S. cerevisiae deletion strains, locus YPL078C, strain atp4, active compounds read low",1.03
same,normalized growth,"S. cerevisiae deletion strains, locus YPL106C, strain sse1, active compounds read low",1.02
same,normalized growth,"S. cerevisiae deletion strains, locus YPL240C, strain hsp82, active compounds read low",1.01
same,normalized growth,"S. cerevisiae deletion strains, locus YPL256C, strain CLN2, active compounds read low",0.96
same,normalized growth,"S. cerevisiae deletion strains, locus YPR119W, strain clb2, active compounds read low",0.984
same,normalized growth,"S. cerevisiae deletion strains, locus YPR141C, strain kar3, active compounds read low",1
same,normalized growth,"S. cerevisiae deletion strains, locus YPR163C, strain tif3, active compounds read low",0.966
same,normalized growth,"S. cerevisiae deletion strains, locus YPR167C, strain met16, active compounds read low",0.999
same,normalized growth,"S. cerevisiae deletion strains, strain wtn01, active compounds read low",1.01
same,normalized growth,"S. cerevisiae strains, strain wild type, active compounds read low",1.01
